Several values for one entry are separate records, joined by “and”; a condition that tells them apart may be missing. Equal values may be shown once. This is part of a sample that, as a whole, favours compounds with a hit. Of some 79,000 tested, about 15% had one in any assay. The source holds several records for some structures; these can differ, active in one and inactive in another. Activity calls are given as the source filed them. Rule as the data show it: active = growth inhibition above about 70%; inactive = the rest.
Test: NCI Yeast Anticancer Drug Screen. Data for the sgs1 mgt1 strain (AID 161);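 also: 0% = growth of cultures given vehicle only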
Details: S. cerevisiae sgs1 mgt1 strain, at 50.0 µM, stronger effect = higher value
In short: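 Compounds are added to genetically altered yeast, and growth is compared with cultures given vehicle alone to give percent inhibition.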

| SMILES | growth inhibition |
| --- | --- |
| O=C(c1ccc(Br)cc1)C1C(c2ccccc2)N1C1CCCCC1 (centres undefined) | 96.5% (active) |
| Cc1cccc2cc3ccccc3c[n+]12 | 97.3% (active) |
| Cc1ccc(P(=O)(c2ccc(C)cc2)c2ccc(C)cc2)cc1.Cc1ccc(P(=O)(c2ccc(C)cc2)c2ccc(C)cc2)cc1.[Cl][Sn]([Cl])([Cl])[Cl] | 42.6% (inactive) |
| c1ccc(P(CCP(c2ccccc2)c2ccccc2)CCP(c2ccccc2)c2ccccc2)cc1 | 91% (active) |
| O=[N+]([O-])c1cc2c([N+](=O)[O-])cccc2o1 | 99.2% (active) |
| O=C1CCC[N]1[Hg][N]1CCCC1=O | 94.2% (active) |
| Oc1c(Cl)c(Cl)c(Cl)c(Cl)c1Cl.[Cu+2] | 81% (active) |
| ClCCN(CCCl)c1ccc(C=NCCCCN=Cc2ccc(N(CCCl)CCCl)cc2)cc1 | 82.8% (active) |
| CC(C(=O)C1CCCCC1)[n+]1ccccc1 (centres undefined) | -2.3% (inactive) |
| CN(C)CC1CCCCC1=O (centres undefined) | 47.4% (inactive) and -15.4% (inactive) and -9.6% (inactive) |
| CSc1nncc(=O)[nH]1.[Hg] | 99.5% (active) |
| CNC(=O)N1CN(c2ccccc2)C2(CCN(CCCC(=O)c3ccc(F)cc3)CC2)C1=O | 68.3% (inactive) |
| O=C(OCc1ccccc1)C(C(Cl)c1ccccc1)N(Cc1ccccc1)Cc1ccccc1 (centres undefined) | 85.5% (active) |
| O=C1C=C(Cl)C(=O)C=C1Cl | 99.5% (active) |
| CC(=O)[O][Hg][c]1ccccc1N | 93.7% (active) |
| CCOP(=O)(Cc1cccc2ccccc12)OCC | 13.4% (inactive) |
| Nc1c(Cl)cccc1C(=O)O | 45.7% (inactive) |
| CC(=O)O[C@H]1CC[C@H]2[C@@H]3CCC4=CC(=O)CC[C@@H]4[C@H]3CC[C@]12C | 97.8% (active) |
| C1CC[N-]CC1.CC(=N\O)/C(C)=N/O.CC(=N\O)/C(C)=N/O.OC1[CH-]CCCC1.[Co+2] | 13.9% (inactive) |
| c1ccc(C(C(=Nc2ccc(Cc3ccc(N=C(C(c4ccccc4)c4ccccc4)N4CC4)cc3)cc2)N2CC2)c2ccccc2)cc1 | 94.1% (active) |

| SMILES | growth inhibition |
| --- | --- |
| CCN(Cc1ccccc1)CC(O)c1ccc(Cl)c(Cl)c1 (centres undefined) | 20.1% (inactive) |
| CC(=O)OC1C(O)C(C)OC(OC2C(OC(=O)C3CCC4C(C3)OC3(CC(OC(=O)/C=C/c5ccccc5)C(C)CO3)C43CO3)OC(C)C(O)C2OC(C)=O)C1O (centres undefined) | 93% (active) |
| CCCCC(CC)CNP(=S)(NCC(CC)CCCC)NCC(CC)CCCC (centres undefined) | 6.25% (inactive) |
| Oc1c(-c2ccccc2)cc(-[n+]2c(-c3ccccc3)cc(-c3ccccc3)cc2-c2ccccc2)cc1-c1ccccc1 | 89.6% (active) |
| Cc1ccc([C@H]2N[C@@H]2c2ccccn2)cc1 | 3.45% (inactive) |
| CC[CH2][Sn]([CH2]CC)([CH2]CC)[CH2]CCBr | 99.6% (active) |
| O=[N+]([O-])c1cc(S(=O)(=O)F)ccc1S | 88.9% (active) |
| CCCCN(CCCC)CCc1ccc(OC(=O)c2ccc(N)cc2)cc1 | 91.2% (active) |
| Cc1ccc(C(=O)OC(C(=O)O)C(OC(=O)c2ccc(C)cc2)C(=O)O)cc1 (centres undefined) (tested in a mixture with another compound) | 21.2% (inactive) and 93.8% (active) |
| N#C[S-].[Ce+3].c1ccc(-c2ccccn2)nc1.c1ccc(-c2ccccn2)nc1.c1ccc(-c2ccccn2)nc1 | 92.9% (active) |
| Nc1nc(N)c(-c2ccc(Cl)c(Cl)c2)c(CCc2ccc(CNC(=O)c3ccc(S(=O)(=O)F)cc3)cc2)n1 | 44% (inactive) |
| CC1C2C=CC1C(c1c3ccc(=O)c(O)c-3oc3c(O)c(O)ccc13)C2C(=O)O (centres undefined) | 53% (inactive) |
| O=C(O)CN(CCN(CC(=O)O)CC(=O)O)CC(=O)O | 65.8% (inactive) and 26.2% (inactive) and 57.2% (inactive) |
| O=S(=O)(F)c1ccc(Cl)cc1C[P+](c1ccccc1)(c1ccccc1)c1ccccc1 | 53.5% (inactive) |
| Oc1ccc2ccccc2c1O | 57.3% (inactive) |
| COC1=[C]([Hg][Br])C(OC)OC1OC (centres undefined) | 99.5% (active) |
| Nc1nc(CCl)cs1 | -17.6% (inactive) and -0.25% (inactive) |
| CCC(C)N1CN(c2ccccc2)C2(CCN(CCCC3(c4ccc(F)cc4)OCCO3)CC2)C1=O (centres undefined) | 34% (inactive) |
| COc1ccc(NP(=S)(Nc2ccc(OC)cc2)c2ccccc2)cc1 | 49.6% (inactive) |

— PubChem BioAssay (NCI)
